# SW480 rereplic: A quantitative high throughput screen for small molecules that induce DNA re-replication in SW480 colon adenocarcinoma cells; Potency, µM (doses to about 46.1 µM), for inactives: at the highest dose re-replication activation, usual class: activators; SW480 DNA re-replication, Hoechst DNA content imaging, 48 h; 340,000 tested, 1.8% active; note: potency is the fitted concentration of half-maximal effect; % of control where 0% means no effect; nearly all actives have a fitted effect of over 55% in size
#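 Hoechst fluorescence of nuclei (405 nm excitation, 500-530 nm emission) measured by plate-scanning imager after 48 hr compound exposure at 37 C; re-replication scored as increased number of nuclei with elevated intensity.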
# IL1B secr inh: qHTS for Inhibitors of Inflammasome Signaling: IL-1-beta AlphaLISA Primary Screen. 360,000 tested, 4.7% active. AID 743279, 2014. THP-1 LPS/ATP IL-1B secretion, AlphaLISA, 16 h; hits give low values. activity change, % at 57.5 µM; in the data active = activity change below about -50%; inconclusive = mostly about -30% to -49%; note: % is set by controls: 0 for no effect and ±100 for the full control effect
#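 Secreted IL-1B measured by AlphaLISA bead assay after 16 h compound exposure of THP-1 cells; compounds (final up to 57.5 uM) added 1 h before LPS (250 ng/mL) and ATP (1.25 mM) stimulation; lower signal means less secretion.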
# MCF10A rerep: A quantitative high throughput screen for small molecules that induce DNA re-replication in MCF 10a normal breast cells; MCF 10A DNA re-replication, Hoechst nuclear intensity, 48 h; Potency, µM (top dose mostly 46.1 µM), without a hit: at the highest dose activity, positive = re-replication, usual class: activators; 350,000 tested, 2.9% active; AID 624296, 2012; note: potency is the fitted concentration of half-maximal effect; % of control where 0% means no effect; nearly all actives have a fitted effect of over 50% in size
# RORgamma inh: qHTS for inhibitors of ROR gamma transcriptional activity; AID 2551, 2010; Nuclear receptor ROR-gamma (Mus musculus), P51450; Drosophila S2 Gal4-RORgamma UAS-luciferase reporter, 20 h; Potency, µM (doses to about 53.6 µM), without a hit: at the top dose activity change, negative = inhibition, actives largely listed as inhibitors; 310,000 tested, 5.4% active; note: potency is the fitted concentration of half-maximal effect; % is set by controls: 0 for no effect and ±100 for the full control effect; nearly all actives have a fitted effect of over 60% in size
# Target sequence (P51450 whole entry, looked up, the tested form may be a part): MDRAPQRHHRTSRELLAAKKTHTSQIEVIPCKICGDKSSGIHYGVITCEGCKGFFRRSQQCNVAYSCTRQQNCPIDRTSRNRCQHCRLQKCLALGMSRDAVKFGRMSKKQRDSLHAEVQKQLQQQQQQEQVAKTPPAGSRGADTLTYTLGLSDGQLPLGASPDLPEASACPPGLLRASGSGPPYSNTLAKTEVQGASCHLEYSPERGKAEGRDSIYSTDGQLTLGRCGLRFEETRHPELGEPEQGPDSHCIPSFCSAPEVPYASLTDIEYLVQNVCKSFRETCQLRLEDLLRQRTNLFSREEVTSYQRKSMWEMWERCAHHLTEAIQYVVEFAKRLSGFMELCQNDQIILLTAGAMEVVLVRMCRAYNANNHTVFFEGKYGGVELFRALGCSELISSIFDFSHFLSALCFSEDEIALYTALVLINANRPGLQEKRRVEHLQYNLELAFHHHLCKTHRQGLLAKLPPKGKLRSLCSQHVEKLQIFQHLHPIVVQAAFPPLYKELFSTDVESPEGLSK
#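 Read-out: Photinus luciferase luminescence; inhibitors lower reporter signal. Insect Schneider cells with Gal4-ROR gamma fusion under metallothionein promoter, UAS reporter; 700 uM final copper sulfate induction, 20 hr, ambient temperature.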
# Gal4-VP16 FLuc: VP16 counterscreen qHTS for inhibitors of ROR gamma transcriptional activity | Drosophila S2 Gal4-VP16 UAS-luciferase, luminescence, 20 h | Potency, µM (series often up to 53.6 µM), inactives show top-dose activity, negative = inhibition, hits mostly inhibitors | 310,000 tested, 3.5% active;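 note: Gal4-VP16 expression switched on by copper sulfate through the metallothionein promoter; potency is the fitted concentration of half-maximal effect; % is set by controls: 0 for no effect and ±100 for the full control effect; nearly all actives have a fitted effect of over 50% in size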
# Numbers without * were called inactive; i = inactive; ? = inconclusive; . = not tested or not shown; ! = not active in a repeat; [ ] = remark or other dose. Hits are enriched below; roughly 11% of the tested compounds scored in any of these assays. Unless noted, calls come from the whole dose curve; as a rule, active = well fitted curve in the direction sought with a large enough effect; inconclusive = small, poorly fitted or top-dose-only effect, or another doubt; inactive = no such curve, though single readings can be large; an effect the other way counts as inactive or inconclusive.
SMILES,SW480 rereplic,IL1B secr inh,MCF10A rerep,RORgamma inh,Gal4-VP16 FLuc
C=C(C)C(O)/C=C/c1ccc(OC)cc1 (stereo unspecified),.,.,.,17.6%[10 µM],5.7%[10 µM]
Cc1ccc(S(=O)(=O)Nc2cccnc2)cc1,-0.5%,22.4,5.4%,16.5%,-2.3%
Cc1cccc(NNC(=O)C(=O)NNc2cccc(C)c2)c1,-7.0%,8.4,6.51µM*,10.9%,7.1%
CC1=CC(C)(C)n2c(O)c(N=N)c3c(C)ccc1c32,6.4%,12.0,?,-2.8%,-27.3%
CC(=O)N1CCN(c2ccc(NC(=O)c3ccc(Cl)cc3)cc2)CC1,-2.9%,-2.6,19.8%,4.3%,2.2%
Nc1c(C(=O)Nc2ccc3c(c2)OCCO3)nnn1CCc1ccccc1,?,-2.1,20.2%,?,13.3%
O=C(Cc1ccccc1)N/N=C/C=C/c1ccccc1[N+](=O)[O-],-7.6%,.,-28.2%,15.5%,?
CCOC(=O)C1CCCN(C(=O)Cc2c(C(=O)O)[nH]c3ccccc23)C1 (stereo unspecified),0.9%,6.2,3.6%,15.2%,-1.7%
COc1ccc(CCNC(=O)CSc2nnc(CNc3ccc(Cl)cc3)o2)cc1OC,3.5%,18.0,3.5%,14.5%,-10.0%
CCCCCCSc1cccc(-c2nc3cc(C)ccn3c2NC2CCCCC2)c1,?,-73.9*,?,.,.
O=S(=O)(/N=C(/Nc1ccc(Cl)c(S(=O)(=O)Nc2ccccc2Cl)c1)c1ccc(F)cc1)c1ccccc1,27.7%,-74.8*!,?,?,-0.9%
COCC(=O)OC/C(O)=C(\C#N)c1nc2ccccc2[nH]1,?,-103.9*,?,?,2.82µM*
COc1ccc(-c2cc(C(=O)Nc3cc(Br)ccc3O)no2)cc1,-2.7%,-15.3,-24.5%,-22.2%,-24.5%
CC(C)=C1SC(N2CCN(c3cccc(Cl)c3)CC2)=NC1=O,-0.4%,-58.9*,2.1%,9.1%,-16.5%
COc1ccc(C2CC(c3ccccc3)Oc3c(C)ccc(C)c32)cc1 (stereo unspecified),.,.,.,7.0%,0.7%
COc1cc2c3c(cccc3c1)C(=O)N(CCN1CCCC1)C2=O,.,-10.5,.,.,.
COc1ccccc1-c1c(C)c(C)nc(N)c1C#N,-10.5%,8.1,-1.8%,-20.3%,-6.8%
CCCC(=O)NC(=S)Nc1ccc(N2CCN(C(=O)c3cccs3)CC2)cc1,-8.4%,-85.4*,?,7.94µM*,?
CN1/C(=C/C=C/c2n(C)c3cc([N+](=O)[O-])c([N+](=O)[O-])cc3[n+]2C)C(C)(C)c2ccccc21,.,-52.2*,.,.,.
Cc1cc(NCCCn2ccnc2)n2nc(-c3ccc(F)cc3)cc2n1,-22.7%,-60.5*,0.6%,-25.7%,-10.2%
Cn1cc(/C=N/NC(=O)c2ccccc2O)c2ccccc21,-3.0%,-11.7,-0.9%,0.562µM*,0.891µM*
Cc1cc(=O)c2ccccc2n1Cc1ccccc1,-3.2%,-50.4*,3.2%,?,-21.2%
Cc1ccc(C)c(C(C)NC(=S)NC2CCCCC2)c1 (stereo unspecified),20.5%,30.7,1.7%,2.51µM*,5.62µM*
CC(C)(C)OC(=O)NCCCCCc1nnc(SCc2ccccc2F)o1,-4.3%[9.22 µM],-51.4*,-5.2%,?,6.4%
COc1ccc(NC(=O)Nc2nccs2)cc1,11.6µM*,10.9,?,14.4%,0.9%
COc1ccccc1NS(=O)(=O)c1cccc(NC(=O)Nc2ccc(Cl)cc2)c1,?,-69.1*,?,?,-28.3%
O=C(Nc1nnc(-c2ccccc2Cl)o1)c1cccnc1,?,11.2,19.9%,0.891µM*,1.26µM*
